# Measured values as given in PubChem BioAssay AID2149 (The Scripps Research Institute Molecular Screening Center, 2009).
# Among all 2,400 compounds or so, about 1,800 (75%) were called active.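 The calls were made as follows: active = inhibition above the primary screen limit, the mean inhibition of all tested compounds plus 3 SD (cut at about 25% in these data); inactive = the rest.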 The set was probably picked from earlier hits. A selection follows.
# System: tRNA 2'-phosphotransferase TPT1 [Candida albicans SC5314]
# Assay: tRNA 2'-phosphotransferase enzyme inhibition – biochemical, fluorescence polarization, triplicate, confirmation (AID 2149)
# Details: recombinant caTPT1, fluorescence polarization, RNase T1 coupled; at 5 µM; hits give high values
row,SMILES,inhibition
1,CCN1C(=O)C(=Cc2c(C)n(CC(=O)NCC3CCCO3)c3ccccc23)C(=O)N(CC)C1=S (centres undefined),18.6% (inactive)
2,CCCCC(=O)N/N=C/c1c(O)n(CC)c(=S)n(CC)c1=O,98.8% (active)
3,COc1ccc(N2C(=O)/C(=C/c3ccco3)C(=O)NC2=S)cc1,27.9% (active)
4,COc1ccccc1N=Nc1c(O)[nH]c(=S)[nH]c1=O,64.9% (active)
5,O=C1NC(=O)N(Cc2ccco2)C(=O)/C1=C\c1cccn1CCOc1ccccc1,6.57% (inactive)
6,CC/C(=N\NC(=O)c1ccccc1O)c1c(O)n(Cc2ccccc2)c(=O)[nH]c1=O,21.9% (inactive)
7,O=C1CC(=O)N(Cc2ccccc2)C(=O)N1CCCCCCN1C(=O)CC(=O)N(Cc2ccccc2)C1=O,25.7% (active)
8,O=C1NC(=O)N(Cc2ccco2)C(=O)/C1=C\c1ccc(-c2ccc(F)cc2)o1,11.4% (inactive)
9,CC(C)n1c(=O)c(C=Nc2ccc(Br)cc2)c(O)n(Cc2ccco2)c1=O,17.1% (inactive)
